Data: ChEMBL document CHEMBL4513216, “Probing the Open Global Health Chemical Diversity Library for Multistage-Active Starting Points for Next-Generation Antimalarials” (ACS Infect Dis, 2020)
Screen size: about 69,000 compounds; about 8,600 (12%) showed an effect of 50% or more. The entries come from a sample that favours strong results as a whole.

Tested on: Plasmodium berghei
Assay: Screen against P. berghei liver stage (PbLuc), transformed with Luciferase, at 10uM
Format: functional, HepG2
Settings: tested at 10 uM

| Compound | INHIBITION |
| --- | --- |
| CCC(COC)NC(=O)N1CCC(n2ccc(C(F)(F)F)n2)CC1 (stereo not given) | -15.1% |
| O=C(NCCN1CCCCC1)c1ccoc1 | 16.1% |
| CCS(=O)(=O)N1CCC2(CC1)CC(CC(=O)NC1CC1)c1ccccc12 (stereo not given) | -5.22% |
| O=C(Cc1csc(-c2ccccc2Cl)n1)NCc1cccc(C(=O)O)c1 | 17.1% |
| Cc1ccc(NC(=O)CNC(C)Cc2ccsc2)cc1F (stereo not given) | 52.2% |
| CCOC1CCN(C(=O)c2ccc(-c3cccc(C)c3)[nH]c2=O)CC1 | -16% |
| Cc1cccc(NCc2nc(C)ccc2O)c1 | 24.8% |
| Cc1ccc(CN(Cc2ccccn2)C(=O)C2CCCCCN2C)s1 (stereo not given) | 27.6% |
| O=C(c1ccnnc1)N1C[C@@H]2COC[C@]2(COCC2CC2)C1 | 46.2% |
| COc1ccc(C)cc1CC(=O)NC(CC(=O)O)c1ccc(F)cc1 (stereo not given) | 58.3% |
| CN1CC(C(=O)NC2(c3cccc(F)c3)CCOCC2)CC1=O (stereo not given) | -36% |
| O=C(Nc1ccccc1)N1CCn2c(nnc2C2CCNCC2)C1 | 11.8% |
| Cc1csc(CNC(=O)N2CCCC(c3nncn3C)C2)n1 (stereo not given) | -23.9% |
| Cn1cc(C2COC3(CCN(C(=O)c4ccsc4)CC3)C2)cn1 (stereo not given) | 69.5% |
| O=C(c1cc2c([nH]c1=O)CCC2)N1CCCC1c1ccc(F)cc1 (stereo not given) | 20.6% |
| Cc1ccc(-n2c(O)cc(C)c(C#N)c2=O)c(C)c1 | -8.66% |
| c1csc(NCc2n[nH]c3c2CCN(CC2CC2)C3)n1 | 41.2% |
| Cc1c(O)cccc1C(=O)N1CCCC2(C1)C(=O)N(C)c1ccccc12 (stereo not given) | 17.7% |
| CCN(Cc1cc(Cl)ccc1OC)Cc1cc(C)nn1C | 57.9% |
| O=C(Cc1cccs1)NCC1(O)CCSC1 (stereo not given) | 54.8% |
| CCC(=O)N1CCC2(CCN(Cc3cccc(F)c3)CC2)CC1 | -6.97% |
| N#Cc1cccnc1OC1CCN(C(=O)c2cc(C3CC3)on2)CC1 | 34.3% |
| CNC(=O)[C@@H]1[C@H]2CN(Cc3ccoc3)CCN2C[C@H]1c1ccccc1 | 9.36% |
| Cc1cccc(C(=O)N(C)C2CCN(c3ccccn3)CC2)c1C | 37.3% |
| O=C(NCCNc1ncccn1)C1CCN(C(=O)c2ccoc2)CC1 | -2.53% |
| NC(=O)C1CN(C(=O)c2ccc(F)cc2)CCN1CCc1ccccc1 (stereo not given) | 22% |
| CNc1cc(C)nc(C2CN(Cc3cncs3)CCO2)c1 (stereo not given) | 11.1% |

| Compound | INHIBITION |
| --- | --- |
| CCCC(=O)N1CCC(c2ncc3c(n2)CCNC3)CC1 | -28.6% |
| COCCN1C(=O)[C@@H]2CC[C@H]1CN(S(=O)(=O)c1cccc(Cl)c1)C2 | 32.2% |
| Cc1cc2nc(C(C)C)cc(NC(C)c3nncn3C)n2n1 (stereo not given) | 47.6% |
| CN(CC(=O)NC(C)(C)C)Cc1cccc2c1OCCO2 | 65% |
| COc1ccc(-c2nnsc2C(=O)N2CCSCC2)cc1 | 26.4% |
| COc1ccc(CN(C)[C@@H]2CN(C(=O)c3cccs3)C[C@H]2O)cc1 | 24.5% |
| O=C(NCCN1CCOCC1)c1ccc(-n2ccc3ccccc32)s1 | 63.2% |
| COc1cccc(-c2n[nH]cc2-c2nc(CC3CCN(C)CC3)no2)c1 | 59.7% |
| COC(=O)c1cccn1C1CCN(S(=O)(=O)c2ccccc2)CC1 | 19.5% |
| CO[C@@H]1CC[C@H]2[C@H]1OCCN2C(=O)c1nn(C)c2ccccc12 | -9.23% |
| Cc1cc(C(=O)NCCC2CN(C)CCO2)c2cccc(C)c2n1 (stereo not given) | 45.9% |
| COc1cc2nc(C)n(CC(=O)NCCN(C)C)c(=O)c2cc1OC | 2.55% |
| CSCCN1CCN(c2nc(N)ncc2C)CC1 | 19.4% |
| CNC(=O)[C@H]1C[C@@H]2CCN(Cc3ccc4c(c3)OCO4)C[C@@H]2O1 | -9.18% |
| Cc1cc(C(=O)Nc2ccc3oc(=O)n(CCN(C)C)c3c2)c(C)o1 | 69.7% |
| CCn1cc(CN2CCCN(C(=O)c3cccc(C#N)c3)CC2)cn1 | -73.1% |
| N#Cc1ccc(CNC(=O)NC2CCN(c3ncccn3)CC2)cc1 | 23.3% |
| CSCc1cccc(S(=O)(=O)N2CCCCCC2)c1 | 2.69% |
| c1csc(CN2CCc3onc(Cn4cccc4)c3C2)c1 | 2.41% |
| COCC(=O)N1CCCC1c1nccnc1Nc1ncccn1 (stereo not given) | 7.05% |
| CN(C)C(=O)N1C[C@H]2CC[C@@H](C1)N(S(=O)(=O)c1cccnc1)C2 | -62.1% |
| CC(C)c1cc(=O)[nH]c(-n2nc(C3CC3)cc2N)n1 | 97% |
| Cc1cc(C)cc(N(CCC#N)C(=O)CN2CCCC2c2cccs2)c1 (stereo not given) | 6.54% |
| Nc1cc(CCC2CN(Cc3ccc(C(=O)O)cc3)CCO2)ccn1 (stereo not given) | 32.8% |
| COc1ccc(CN2CCC3(CC2)NC(=O)CC3c2cnn(C)c2)cc1 (stereo not given) | 12.6% |
| COc1cccc(C2CC(=O)Nc3nc(N4CCCCC4)sc32)c1OC (stereo not given) | 19.3% |
| CC(O)C1CCN(C(=O)CCOc2ccccc2F)CC1 (stereo not given) | -17.8% |

| Compound | INHIBITION |
| --- | --- |
| CNc1ncccc1CN1CCN(C)CC(C(N)=O)C1 (stereo not given) | 33.2% |
| COC(=O)CNC(=O)Cn1ccc2cccc(OC)c21 | 48.9% |
| O=C(c1ccc(F)cc1)N1CCC2(CCCN2CC2CC2)CC1 | 26.6% |
| Fc1ccc(Oc2nccnc2C2CCN(C3CCOCC3)CC2)cc1 | 38.7% |
| O=C(Nc1nnc[nH]1)C(c1cccc(F)c1)N1CCOCC1 (stereo not given) | 52.6% |
| CN(C)C(=O)C1CCCN1c1ccnc2ccsc12 (stereo not given) | 1.75% |
| CC(C)Nc1ncnc2c1CCN(Cc1ccoc1)CC2 | -22.1% |
| Cc1noc(C(C)C)c1C(=O)NCC1CCCN1Cc1ccccc1 (stereo not given) | 24.1% |
| CCCc1nc(Cn2c(=O)n(C)c3ccccc32)no1 | 29.4% |
| Cc1cc(C)nc(N2CCN(Cc3nccn3C)CC2)n1 | 7.52% |
| CC(C)c1ncc2c(n1)CN(Cc1nc(-c3cccnc3)no1)CC2 | 33.7% |
| COCCCSc1ccc(NCc2cscn2)cc1 | 26.9% |
| CC(C)(C)c1cc(CNC(=O)c2cc(COc3ccccc3)[nH]n2)[nH]n1 | -47% |
| CN(C(=O)Nc1ccncc1)C1CCN(c2ccccc2)C1=O (stereo not given) | 41.3% |
| CCc1ccc(CNc2cc(N3CCCC3CO)ncn2)s1 (stereo not given) | 49.1% |
| Cc1csc(N2CCN(C(=O)C(C)n3cncn3)CC2)n1 (stereo not given) | 60.5% |
| CC(C)N(Cc1ccccn1)Cc1nc2c(cnn2C)c(=O)[nH]1 | 25.65% |
| COc1ccccc1N1CCC(CNCc2cccc(OC)c2OC)C1 (stereo not given) | 59.4% |
| CCC1c2cccn2CCN1C(=O)c1cc(OC)nc(OC)n1 (stereo not given) | 19.7% |
| COCCCN(Cc1ccncc1)c1cc(C)ncn1 | 10% |
| CCC(=O)N1CCCCC1c1nc(O)c2c(n1)CN(S(C)(=O)=O)CC2 (stereo not given) | 10.9% |
| CS(=O)(=O)NC1CCN(C(=O)c2coc(CN3CCOCC3)c2)CC1 | 34.9% |
| CCN(C(=O)CCc1ccc2c(c1)OCO2)C1CC(=O)NC1=O (stereo not given) | 7.97% |
| CNC(=O)CN(C)C(=O)c1cc2ccccc2cc1OC | 45.2% |
| CC(C)c1nn(C)c(N(C)C)c1CNCc1cccnc1N(C)C | 14.815% |
| Cc1ccc(C)c(OCc2cc(C(=O)N(C)CC(O)CO)no2)c1 (stereo not given) | 10.4% |
| N#CC1CCCN(c2ncnc3c2CCN(Cc2ccccc2)CC3)C1 (stereo not given) | 67.8% |

| Compound | INHIBITION |
| --- | --- |
| CC(=O)NCc1cc(-c2cccs2)n(C2CCCC2)n1 | 1.74% |
| COc1ccccc1C(C)CC(=O)N1CCCS1(=O)=O (stereo not given) | -6.7% |
| COC[C@@]12CCC[C@@H]1CN(C(=O)N1CCCC1)C2 | 18.6% |
| CNC(=O)C1(Cc2cc(C(C)C)no2)CCN(Cc2ccccn2)C1 (stereo not given) | 11.9% |
| COC[C@]1(O)CCN(C(=O)c2cccc(CN(C)C)c2)CC1(C)C | 54.7% |
| CSCc1cc(F)ccc1CNC(=O)N1CCC(CO)CC1 | 56.6% |
| COC(=O)c1ccc(C(=O)NCc2nn(C)c3c2COCC3)cc1 | 6% |
| CN1CCOC(C(=O)Nc2ccc3[nH]nnc3c2)C1 (stereo not given) | 59.7% |
| O=C(c1ccc(S(=O)(=O)NCC(F)F)cc1)N1CC[C@H]2CNC[C@H]21 | 43.7% |
| Cc1nc(C)n(C2CCCN(C(=O)CCOc3cccc(F)c3)C2)n1 (stereo not given) | 33.3% |
| O=c1c2c[nH]c(N3CCC(O)CC3)nc-2cn1Cc1cccc(F)c1 | 11.8% |
| COc1cc(C(=O)N(Cc2ccc(F)cc2)C2CC2)cc2c1OCCO2 | 13.4% |
| Cc1nc(C)n(Cc2cccc(NC3CCN(C)C3=O)c2)n1 (stereo not given) | -41.6% |
| CCNC(=O)NC(=O)CNC1(c2noc(C)n2)CCCC1 | 43.8% |
| CC(=O)N1CCO[C@@H]2CN(C(=O)NCc3ccccc3)CC[C@@H]2C1 | 51.2% |
| COC1(CNC(=O)c2ccsc2)CCSC1 (stereo not given) | 5.91% |
| CC(=O)N1CCC2(CC1)COCCN2CCN(C)C | -8.94% |
| CCN(CC)CC(=O)N(C)C(c1cccc(F)c1)c1ccccn1 (stereo not given) | -4.16% |
| CCN(CC)c1ncc2c(c1C(=O)O)CCN(C1CCOC1)C2 (stereo not given) | 15.7% |
| Cc1cccc(S(=O)(=O)NCC2CCN(c3cnccn3)CC2)c1 | -87.6% |
| CSc1nnc(CNC(=O)Nc2ccccc2Br)n1C | 19.8% |
| CCc1nccn1C1CCCN(C(=O)c2cncnc2C)C1 (stereo not given) | 21.6% |
| CC(C)C1SCC(=O)Nc2c1c(O)nn2C1CCCCC1 (stereo not given) | 74.4% |
| Cc1noc(CCNC(=O)NCC(=O)NCc2ccccc2)n1 | -176% |
